Hits are enriched below; roughly 2.7% of the tested compounds scored in any of these assays.
CFTR F508del cor – correctors of CFTR F508del function in bronchial epithelial cells. CFBE cells, YFP halide quenching; stimulated with forskolin plus potentiator P3; % fluorescence drop versus neutral controls. AID 720511. 0.36% of 350,000 active. activity (quench increase), % at 7.58 µM;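 active = mean added fluorescence quench of at least 8% versus neutral control, with both replicates also reaching 8%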;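 note: cells transiently co-express mutant CFTR-F508del with the halide-sensitive YFP; corrector assay measuring rescue of mutant channel to the surface after 24 h compound exposure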
HIV Env fusion – HIV envelope-mediated fusion inhibition; 1.1% of 360,000 active; HeLa-JRFL Env/CEM21 cell fusion, luciferase; inhibition, % at 12.3 µM;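 active = mean replicate inhibition score of at least 50 and every replicate individually at or above 50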;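 note: 0% = plate neutral controls and 100% = maraviroc near 300 nM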
GSIS activator – GLuc luminescence reporter in INS-1E cells, primary screen for activators of glucose-dependent secretion of insulin | INS-1E GLuc reporter insulin secretion, 2-3 h | AID 743287 | 0.61% of 370,000 active | activation, % at 16.6 µM;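 active = lowest replicate activation of at least 40%, so every replicate reaches that level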;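 note: 0% = median of neutral control wells and 100% = median of IBMX positive control wells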
MITF act – increases MITF-driven TRPM1 promoter luciferase signal. 0.75% of 300,000 active. activation, % at 12.5 µM. SK-MEL-5 TRPM1-promoter luciferase, 24 h; % of positive control, neutral wells = 0;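 active = mean activation of at least 80% with every replicate also reaching 80%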;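 note: 0% = neutral control wells and 100% = parthenolide positive control wells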
Wnt bcat act – activators of Wnt/beta-catenin signaling. AID 743398. 1.2% of 300,000 active. activation, % at 9.35 µM. Wnt/beta-catenin reporter cell assay, activator, plate reader; in the data active = activation above about 30%, passing the limit was not always enough;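 note: 0% = neutral control wells and 100% = positive control wells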
Active calls of the source: *; ? = inconclusive; nt = no result given; [ ] = another dose, or the depositor's remark.

SMILES	CFTR F508del cor	HIV Env fusion	GSIS activator	MITF act	Wnt bcat act
CN(C)S(=O)(=O)c1ccc(C(=O)NCCOc2ccc(F)cc2)cc1	-3.4	nt	-14.5	64.8	20.8
O=C(Cc1ccccc1)Nc1ccc2c(c1)OC1(CCCC1)O2	-0.8	nt	-5.0	109.9*	47.7*
CCS(=O)(=O)N[C@@H]1CC[C@H](CC(=O)NCc2ccc(Cl)cc2)O[C@@H]1CO	-0.2	4.1[16.7 µM]	-1.6	nt	nt
CCCNC(=O)[C@H]1[C@H](CO)[C@H]2Cn3c(ccc(-c4cccc(OC)c4)c3=O)[C@H]2N1Cc1nccs1	-0.5	nt	-4.7	nt	nt
CCC(=O)Nc1cccc(-c2nnc(-c3ccccc3)o2)c1	1.2	-22.9	-3.3	100.1*	0.6
COc1ccc(-c2cc3cccc(OC)c3oc2=O)cc1	2.9	-114.0	9.0	35.2	?
O=C(C[C@H]1C[C@H]2c3cc(NC(=O)Nc4ccc(C(F)(F)F)cc4)ccc3O[C@H]2[C@H](CO)O1)NCc1ccc(Cl)cc1	-1.5	-10.0[16.7 µM]	8.5	nt	nt
CCc1ccc(N2CC(C(=O)Nc3ccccc3F)CC2=O)cc1 (stereo not drawn)	nt	-9.0	10.6	3.1	-0.2
Cc1ccc(S(=O)(=O)Nc2ccc3c(c2)C(=O)N([C@H](C)CO)C[C@H](C)[C@@H](CN(C)C(=O)CCC(F)(F)F)OCCCC[C@H](C)O3)cc1	0.9	-158.1[16.7 µM]	-13.0	nt	nt
COc1cc(C2C(C#N)=C(N)Oc3c2oc(CO)cc3=O)cc(OC)c1OC (stereo not drawn)	nt	-79.0	nt	nt	-6.5
COc1cccc(NC(=O)C(c2ccccc2)N2CCCCC2)c1 (stereo not drawn)	-2.2	18.7	2.9	-12.5	-0.3
CC1CC(C)CN(C(=O)/C=C/c2ccc(S(=O)(=O)N3CCOCC3)cc2)C1 (stereo not drawn)	8.4*	-2.9	-4.8	-8.9	-0.2
C[C@H]1CCCCO[C@H](CN(C)Cc2ccncc2)[C@@H](C)CN([C@@H](C)CO)C(=O)c2cc(NC(=O)NC3CCCCC3)ccc2O1	0.1	-9.5[16.7 µM]	-15.1	nt	nt
O=C(CCN1CCCCC1)N[C@@H]1CC[C@@H](CCn2cc(-c3ccccc3)nn2)O[C@@H]1CO	3.3	74.9*[16.7 µM]	1.0	nt	nt
C=CCn1c(SCC(=O)Nc2ccccc2OC)nc2c([nH]c3ccccc32)c1=O	2.0	63.1*	25.0	-46.9	-0.1
COc1ccc(NC(=O)c2cc(C)n(Cc3cccs3)c2C)cc1	-1.0	-123.9	-17.1	nt	67.9*
Cc1noc(C)c1NC(=O)N(C)C[C@H]1OCCCC[C@H](C)Oc2ccc(NC(=O)Nc3cccc4ccccc34)cc2C(=O)N([C@H](C)CO)C[C@@H]1C	-1.0	23.2[16.7 µM]	-4.9	nt	nt
COc1ccc(NC(=O)c2cc(-c3cccs3)on2)cc1	-1.6	47.7	-20.7	109.9*	?
COc1ccc(/C(N)=N/OC(=O)CC2CCCCC2)cc1OC	7.2	-5.4	-18.8	15.9	1.7
CN1C(=O)NC(c2ccc(O)cc2)C2=C1CN(c1ccccc1)C2=O (stereo not drawn)	1.5	-7.0	42.7*	30.3	1.4
O=C(Nc1ccc2c(c1)CCC2)c1ccc(Br)o1	nt	-170.8	nt	31.7	41.9*
Cc1n[nH]c(C)c1S(=O)(=O)N(CC(=O)NC1CCCC1)c1ccc(C(C)C)cc1	0.3	86.1*	3.9	7.1	-2.0
COc1cc2c3c(c1)C(C)CC(C)(C)N3C(=O)C2=O (stereo not drawn)	0.7	59.8*	nt	-11.7	-3.9
CCCNC(=O)C[C@H]1CC[C@H]2[C@H](COc3ccc(NC(=O)c4cccs4)cc3C(=O)N2C)O1	-0.4	nt	-4.9	nt	nt
COc1ccc([C@@H]2[C@@H]3C(=O)N(C(C)(C)C)C(=O)[C@@H]3[C@]3(Cc4ccccc4)C(=O)N(c4cccc(Cl)c4)C(=O)N23)cc1	1.6	79.7*	nt	-0.4	-2.5
SMILES	CFTR F508del cor	HIV Env fusion	GSIS activator	MITF act	Wnt bcat act
CCCOc1ccc(C(=O)CCCC(=O)c2ccc(OCCC)cc2)cc1	8.3*	1.0	7.6	1.6	-0.3
COc1ccc(-c2cc(C(=O)Nc3cccnc3)no2)cc1OC	0.0	2.5	40.0	86.8*	29.4
O=C(C[C@H]1C[C@@H]2c3cc(NC(=O)c4ccc5c(c4)OCO5)ccc3O[C@@H]2[C@@H](CO)O1)NCc1ccc(Cl)cc1	2.4	18.7[16.7 µM]	-28.6	nt	nt
N#CC1=C(N)Oc2nc(-c3ccccc3)[nH]c2C1c1cccnc1 (stereo not drawn)	nt	nt	47.7*	-5.0	nt
CC(C)NC(=O)N[C@H]1CC[C@@H](CCNC(=O)C2CCOCC2)O[C@H]1CO	0.5	3.8[16.7 µM]	2.6	nt	nt
COc1ccc([C@@H]2[C@@H]3C(=O)N(C(C)(C)C)C(=O)[C@@H]3[C@]3(Cc4ccccc4)C(=O)N(c4ccccc4)C(=O)N23)cc1	-0.4	4.0	-9.5	2.8	-3.6
O=C(COC(=O)c1cccc(-n2cnnn2)c1)c1ccc(F)cc1	2.3	nt	-0.7	53.1	0.5
C/C=C/c1ccc2c(c1)O[C@@H](CN(C)C)[C@H](C)CN([C@@H](C)CO)S2(=O)=O	1.9	8.9[16.7 µM]	9.4	nt	nt
CN1C(=O)c2cc(NC(=O)c3cscn3)ccc2OC[C@@H]2O[C@@H](CC(=O)NCc3ccc(Cl)c(Cl)c3)CC[C@H]21	-0.9	57.2*[16.7 µM]	-6.7	nt	nt
COc1ccc2c3c([nH]c2c1)[C@@H](CO)N(C)CC31CN(C(=O)c2ccccn2)C1	-1.1	nt	-7.8	nt	nt
